# Experimental data taken from PubChem BioAssay AID372 (MTDP, 2006).
# The whole screen tested about 100,000 compounds, of which about 770 (0.77%) were called active. This excerpt belongs to a sample that is enriched for actives. Values without a mark were called inactive. No stated cut-off is given here; in the data, active means inhibition above about 50%; inactive means the rest.
# Molecular target: Gag-Pol polyprotein (Human immunodeficiency virus type 1 group M subtype B (isolate HXB2)) (UniProt P04585)
# Assay: RNase H inhibition, HIV 1 Gag Pol polyprotein, FRET biochemical assay, screening (AID 372)
# Settings: HIV-1 RT RNase H, FRET RNA/DNA substrate fluorescence; at 10 µM; active compounds read high
row,Compound,inhibition
1,CSc1nc(C)c(C(C)=O)cc1C#N,13%
2,O=C(CSc1nc(O)cc(=O)[nH]1)C1CC1,11%
3,Cc1ccc(C(=O)N/N=C/C=C/c2ccc([N+](=O)[O-])cc2)cn1,1%
4,O=C1C=CC(=O)N1c1ccc(-c2cc(-c3ccccc3)nc(-c3ccc(N4C(=O)C=CC4=O)cc3)n2)cc1,54% (active)
5,CC1CCCN(C2=NC(=O)/C(=C\c3cccc(O)c3)S2)C1 (stereo not drawn),12%
6,COc1ccc(C(=O)NC(=S)Nc2ccc(Br)cn2)cc1OC,21%
7,CC(=O)c1ccc(NC(=O)c2ccccc2Cl)cc1,2%
8,Cc1ccccc1OCCOc1ccccc1/C=c1\sc2nc3ccccc3n2c1=O,9%
9,Cc1ccc(NC(=O)C2CC(=O)N(c3ccc(Br)cc3)C2)cc1Cl (stereo not drawn),5%
10,O=C(Cc1cccc2ccccc12)N/N=C/c1cc(Br)c(O)c(Br)c1O,0%
11,CCOC(=O)c1c(C)oc2c(F)c(F)c(F)c(F)c12,22%
12,COc1ccc(-c2csc(/C(C#N)=C\Nc3cccc(C)c3C)n2)cc1OC,17%
13,c1ccc(-c2ccc(Oc3cc(-n4cccn4)ncn3)cc2)cc1,11%
14,O=C(Nc1ccc(I)cc1)c1ccc([N+](=O)[O-])o1,0%
15,O=C1OC(c2ccccc2)=C/C1=C\c1c(Cl)cccc1Cl,50% (active)
16,CCCOC(=O)C1=C(C)NC2=C(C(=O)CC(c3ccccc3)C2)C1c1ccccc1Br (stereo not drawn),58% (active)
17,Cc1csc(N/N=C/c2cccc(OCc3ccccc3)c2)n1,19%
18,CCOc1ccc(C(=O)NCc2cccnc2)cc1Br,0%
19,COc1ccc(-n2nc3cc(C)c(NC(=O)c4ccc(-c5cccc([N+](=O)[O-])c5)o4)cc3n2)cc1,42%
20,CCOC(=O)c1[nH]c(C)c(C(=O)N/N=C/c2ccc(-c3ccc(Cl)cc3)o2)c1C,18%
21,Nc1c2c(cc3ccccc13)C(=O)c1ccccc1C2=O,46%
22,COCCNC(=O)COc1ccc(Cl)cc1Br,14%
23,Cc1nnc(C)n1/N=C/c1ccc(O)c(O)c1,44%
24,COc1ccc(C(=O)N2CCN(C(c3ccccc3)c3ccccc3)CC2)cc1OC,13%
25,CCc1ccc(OCC(=O)Nc2ccc3c(c2)C(=O)c2ccccc2C3=O)cc1,27%

row,Compound,inhibition
1,O=C1NC(=S)N/C1=C\c1ccc(-c2cccc([N+](=O)[O-])c2)o1,14%
2,COc1ccc(/C=C/C(=O)c2ccc(I)cc2)cc1,8%
3,Cc1c(O)ccc2c(=O)c(-c3ccccc3Cl)coc12,9%
4,CSc1ccc(/C=C2\C(=O)NC(=O)N(c3ccc(Br)c(C)c3)C2=O)cc1,0%
5,O=C(Cc1ccc(Cl)cc1)Nc1ccc2oc(-c3ccccc3Br)nc2c1,24%
6,O=C(NCCOc1cccc2ccccc12)Nc1cccc2ccccc12,51% (active)
7,Cc1cccc(-n2c(C)cc(/C=N/NC(N)=S)c2C)c1,56% (active)
8,O=C(Nc1ccc2oc(-c3cccc(F)c3)nc2c1)c1cccc(F)c1,14%
9,COc1ccc(Br)cc1CNC12CC3CC(CC(C3)C1)C2,6%
10,CCCC(=O)N1c2c(C)cccc2C(Nc2ccccc2C)CC1C (stereo not drawn),12%
11,Cc1nn(S(=O)(=O)c2ccc([N+](=O)[O-])cc2)c(C)c1Sc1ccc([N+](=O)[O-])cc1,18%
12,Nc1ccc(/C=C2/SC(=S)NC2=O)cc1,4%
13,CCOc1ccc(-n2nc3ccc(NC(=O)c4ccc(C)c([N+](=O)[O-])c4)cc3n2)cc1,17%
14,O=C(Nc1ccccc1I)c1ccc(C(=O)Nc2ccccc2I)cc1,0%
15,COc1ccc(NC(=O)c2ccc(CN3CCN(c4ccccc4)CC3)cc2)cc1,9%
16,COc1cc(/C=C2\C(=O)NC(=O)N(C(C)(C)C)C2=O)cc(OC)c1O,18%
17,N#Cc1c(/N=C/c2cc(Br)ccc2Br)sc2c1CCCC2,15%
18,CN1C(=O)C(=C/C=C/c2ccco2)C(=O)N(C)C1=S,16%
19,N#C/C(=C\c1cccc(Br)c1)c1nc(-c2cccc([N+](=O)[O-])c2)cs1,22%
20,CCN(CC)c1ccc(N=Cc2c[nH]c3ccccc23)cc1,4%
21,O=C(Nc1ccc(-c2nc3ccccc3[nH]2)cc1)c1cc2ccccc2o1,51% (active)
22,CC1(C)NC(=O)N(CC(O)CN(c2cccc([N+](=O)[O-])c2)S(=O)(=O)c2ccccc2)C1=O (stereo not drawn),0%
23,O=C(c1ccc(Cl)c(Cl)c1)c1ccc(N2CCCCC2)c([N+](=O)[O-])c1,19%
24,O=S(=O)(Nc1cccc(I)c1)c1ccccc1,0%
25,COc1cc(C2C(C(=O)/C=C/c3ccccc3)=C(O)C(=O)N2c2ccccn2)ccc1O (stereo not drawn),6%

row,Compound,inhibition
1,Cc1ccccc1-c1nc2cc(NC(=O)c3ccc(C)c([N+](=O)[O-])c3)ccc2o1,41%
2,O=C(Nc1nc2ccc3ccccc3c2s1)c1cccc(Cl)c1,5%
3,CC(C)=NNC(=O)C(=O)Nc1ccc(Cl)c(Cl)c1,12%
4,CN(CCO)c1nc(-c2ccccc2)c2cc(Cl)ccc2n1,50% (active)
5,C=CCNC(=O)CN(c1cccc(OC)c1)S(=O)(=O)c1ccccc1,0%
6,CCOC(=O)C1=C(C)N=c2s/c(=C\c3ccc(-c4ccc(Cl)cc4Cl)o3)c(=O)n2C1c1ccc(C)cc1 (stereo not drawn),5%
7,C=CCn1c(CCCN2C(=O)c3cccc4cccc(c34)C2=O)nnc1SC/C=C/c1ccccc1,8%
8,CC(=O)Nc1cc(C(N)=O)c(Cl)cc1Cl,1%
9,Cc1ccc(-c2nc(N/N=C/c3ccccc3O)c3ccccc3n2)cc1,20%
10,O=P(O)(OC(c1ccccc1)C(F)(F)F)c1ccccc1 (stereo not drawn),2%
11,CCOc1ccc(N(CC(=O)NCCSCc2ccccc2)S(=O)(=O)c2ccccc2)cc1,10%
12,COc1ccc(-c2csc(N3N=C(c4ccc(Cl)cc4)CC3c3ccc(OC)c(OC)c3)n2)cc1F (stereo not drawn),3%
13,COc1ccc(OCCOCCOc2c(OC)cccc2OC)cc1,11%
14,O=[N+]([O-])c1ccc(N2CCCC2)c(C(F)(F)F)c1,21%
15,COc1cc(NC(=O)COc2ccc(C)c(C)c2)c(OC)cc1Cl,7%
16,N#CC1=C(N)Oc2c(ccc3ccccc23)C1c1ccccc1Cl (stereo not drawn),29%
17,N#Cc1c(N2CCCCC2)ncc2cc3ccccc3nc12,0%
18,CCOC(=O)CCCN1C(=O)S/C(=C\c2ccc(OC)cc2)C1=O,0%
19,COc1ccc(OCC(=O)Nc2ccc(-c3nc4cc(C)ccc4o3)cc2)cc1,19%
20,Cc1ccc([N+](=O)[O-])cc1NC(=O)c1cccc2c1C(=O)c1ccccc1-2,0%
21,COc1ccc(-n2nc3cc(C)c(N)cc3n2)cc1,22%
22,Cc1cc(C=C2C(=O)NC(=S)NC2=O)c(C)n1-c1ccc(Cl)c(Cl)c1,55% (active)
23,O=C(Nc1ccc(-c2nc(-c3ccccc3)c3cc(NC(=O)c4cccs4)ccc3n2)cc1)c1cccs1,52% (active)
24,O=C(Nc1cccc(Cl)c1Cl)c1ccc(-c2cccc(Cl)c2)o1,37%
25,Cc1ccc(NC(=O)c2c(NC(=O)C(F)(F)F)sc3c2CCCCC3)c(C)c1,23%

row,Compound,inhibition
1,Nc1nnc(SCC(=O)Nc2ccccc2-c2ccccc2)s1,0%
2,COc1ccc(-c2nc3cc(NC(=O)c4ccc(C)c([N+](=O)[O-])c4)ccc3o2)cc1,61% (active)
3,Cc1ccc(C)c(OCCOc2cccc(/C=C3\SC(=S)NC3=O)c2)c1,54% (active)
4,Cc1cc2nn(-c3ccc(Cl)cc3)nc2cc1NC(=O)c1ccc(Cl)cc1Cl,58% (active)
5,N=C1/C(=C/c2ccc(-c3cc(Cl)ccc3Cl)o2)C(=O)N=C2SC(c3ccccc3)=NN12,44%
6,CC(=O)c1ccc(NC(=S)NC(=O)c2ccc(Br)cc2)cc1,0%
7,Cc1ccc(C(=O)Oc2ccc(Cl)cc2C)cc1,2%
8,COc1ccc(C2CC(=O)C3=C(C2)Nc2ccccc2NC3c2cccc(Cl)c2Cl)cc1OC (stereo not drawn),16%
9,C=CCOCCN(CCOCC=C)C1=NS(=O)(=O)c2cc([N+](=O)[O-])ccc21,8%
10,Cc1cc2nc(-c3ccc(NC(=O)c4ccc(-c5ccccc5[N+](=O)[O-])o4)cc3)oc2cc1C,52% (active)
11,COc1ccc(-n2nnnc2C(=Cc2ccc(N(C)C)cc2)c2nnnn2-c2ccc(OC)cc2)cc1,9%
12,COc1cccc(C2/C(=C(\O)c3ccc(Cl)cc3)C(=O)C(=O)N2CCCCCC(=O)O)c1 (stereo not drawn),16%
13,CCN(CC)CCOc1c(C)cc(Cl)cc1Cl,0%
14,Oc1c(Cl)cc(Cl)cc1/C=N/N=C/c1cc(Cl)cc(Cl)c1O,15%
15,O=C1NC(=O)N(c2ccccc2)C(=O)/C1=C\c1cccn1-c1ccc([N+](=O)[O-])cc1,22%
16,CC(=O)CSc1nc(-c2ccccc2)c(-c2ccccc2)o1,50% (active)
17,COc1ccc(-c2nn(-c3ccccc3)cc2/C=N/NS(=O)(=O)c2ccccc2)cc1,15%
18,CCCCCCOC(=O)C1=C(C)NC(=O)NC1c1ccc(Br)cc1 (stereo not drawn),53% (active)
19,COc1ccc2ccccc2c1/C=N/NC(=O)c1ccccc1C,13%
20,CCOc1ccc(C(=O)Nc2ccc3oc(-c4ccc(CC)cc4)nc3c2)cc1[N+](=O)[O-],16%
21,CCCCOc1ccc2c(C(F)(F)F)cc(=O)oc2c1,9%
22,Cc1cc(/C=C2/SC(=S)NC2=O)c(C)n1-c1cccc(Cl)c1,8%
23,Cc1cc(NC(=O)c2ccc(C(C)(C)C)cc2)ccc1NC(=O)c1ccccc1,7%
